The record followed here is PMC11006913.

Assay in all cases: PBM; 200 nM protein, PBS
Holding throughout (details): dsDNA, one strand shown

In assay [1] the target is T1, SIX6 (Homo sapiens, UniProt O95475 114-200, L167I).
T1 sequence: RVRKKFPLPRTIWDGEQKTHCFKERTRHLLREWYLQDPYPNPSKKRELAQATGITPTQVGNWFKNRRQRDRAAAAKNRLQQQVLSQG

Assay [2] deals with T2, SIX6 (Homo sapiens, UniProt O95475 114-200, L143V).
T2 sequence: T1 sequence with L30V, I54L

Assay [3] has as its target T3, SIX6 (Homo sapiens, UniProt O95475 114-200, H141N).
T3 sequence: T1 sequence with H28N, I54L

In assay [4] the target is T4, SIX6 (Homo sapiens, UniProt O95475 114-200, T165P).
T4 sequence: T1 sequence with T52P, I54L

For assay [5], the target named is T5, SIX6 (Homo sapiens, UniProt O95475 114-200, L167M).
T5 sequence: T1 sequence with I54M

The target in assay [6] is T6, SIX6 (Homo sapiens, UniProt O95475 114-200, L143M).
T6 sequence: T1 sequence with L30M, I54L

The target in assay [7] is T7, SIX6 (Homo sapiens, UniProt O95475 114-200, L143I).
T7 sequence: T1 sequence with L30I, I54L

For assay [8], the target named is T8, SIX6 (Homo sapiens, UniProt O95475 114-200, T165G).
T8 sequence: T1 sequence with T52G, I54L

In assay [9] the target is T9, SIX6 (Homo sapiens, UniProt O95475 114-200, T139Q).
T9 sequence: T1 sequence with T26Q, I54L

For assay [10], the target named is T10, SIX6 (Homo sapiens, UniProt O95475 114-200, T165A).
T10 sequence: T1 sequence with T52A, I54L

Assay [11] addresses T11, SIX6 (Homo sapiens, UniProt O95475 114-200, L167V).
T11 sequence: T1 sequence with I54V

The target in assay [12] is T12, SIX6 (Homo sapiens, UniProt O95475 114-200).
T12 sequence: T1 sequence with I54L

For assay [13], the target named is T13, SIX6 (Homo sapiens, UniProt O95475 114-200, T165I).
T13 sequence: T1 sequence with T52I, I54L

Positions count from the first letter of the chain named.

As to CATGATCA, the binding signal in assay [1] is 10.5 upbm affinity estimate (log intensity, higher = more binding, comparable within an allelic series); in [2] it was 9.91 upbm affinity estimate (log intensity, higher = more binding, comparable within an allelic series); in assay [3], 10.3 upbm affinity estimate (log intensity, higher = more binding, comparable within an allelic series); in assay [4] it was 9.68 upbm affinity estimate (log intensity, higher = more binding, comparable within an allelic series); in assay [5], 10.1 upbm affinity estimate (log intensity, higher = more binding, comparable within an allelic series); in assay [6], 10.4 upbm affinity estimate (log intensity, higher = more binding, comparable within an allelic series). Further, the binding signal in assay [7] is 9.97 upbm affinity estimate (log intensity, higher = more binding, comparable within an allelic series); in assay [8], 10.4 upbm affinity estimate (log intensity, higher = more binding, comparable within an allelic series); in assay [9] it was 10.6 upbm affinity estimate (log intensity, higher = more binding, comparable within an allelic series); in [10], 10.3 upbm affinity estimate (log intensity, higher = more binding, comparable within an allelic series); in assay [11] it was 10.4 upbm affinity estimate (log intensity, higher = more binding, comparable within an allelic series); in [12], 10.3 upbm affinity estimate (log intensity, higher = more binding, comparable within an allelic series). Further, in assay [13], the binding signal is 10.2 upbm affinity estimate (log intensity, higher = more binding, comparable within an allelic series).

For the sequence CAGCCCCG, the binding signal in [1] is 8.86 upbm affinity estimate (log intensity, higher = more binding, comparable within an allelic series); in assay [2], 8.79 upbm affinity estimate (log intensity, higher = more binding, comparable within an allelic series); in assay [3], 8.86 upbm affinity estimate (log intensity, higher = more binding, comparable within an allelic series); in assay [4] it was 8.88 upbm affinity estimate (log intensity, higher = more binding, comparable within an allelic series); in [5], 8.84 upbm affinity estimate (log intensity, higher = more binding, comparable within an allelic series); in assay [6], 8.78 upbm affinity estimate (log intensity, higher = more binding, comparable within an allelic series). Further, the binding signal was 8.82 upbm affinity estimate (log intensity, higher = more binding, comparable within an allelic series) in [7]; 8.82 upbm affinity estimate (log intensity, higher = more binding, comparable within an allelic series) in [8]; 8.98 upbm affinity estimate (log intensity, higher = more binding, comparable within an allelic series) in assay [9]; 8.8 upbm affinity estimate (log intensity, higher = more binding, comparable within an allelic series) in assay [10]; 8.86 upbm affinity estimate (log intensity, higher = more binding, comparable within an allelic series) in assay [11]; 8.8 upbm affinity estimate (log intensity, higher = more binding, comparable within an allelic series) in assay [12]. Further, the binding signal in assay [13] was 8.81 upbm affinity estimate (log intensity, higher = more binding, comparable within an allelic series).

As for CCCCGCAG, the binding signal in assay [1] was 9.03 upbm affinity estimate (log intensity, higher = more binding, comparable within an allelic series); in assay [2], 8.85 upbm affinity estimate (log intensity, higher = more binding, comparable within an allelic series); in assay [3] it was 9.03 upbm affinity estimate (log intensity, higher = more binding, comparable within an allelic series); in assay [4] it was 8.95 upbm affinity estimate (log intensity, higher = more binding, comparable within an allelic series); in [5], 9 upbm affinity estimate (log intensity, higher = more binding, comparable within an allelic series); in assay [6] it was 8.92 upbm affinity estimate (log intensity, higher = more binding, comparable within an allelic series). In addition, the binding signal is 8.95 upbm affinity estimate (log intensity, higher = more binding, comparable within an allelic series) in assay [7]; 9.04 upbm affinity estimate (log intensity, higher = more binding, comparable within an allelic series) in [8]; 8.99 upbm affinity estimate (log intensity, higher = more binding, comparable within an allelic series) in assay [9]; 8.96 upbm affinity estimate (log intensity, higher = more binding, comparable within an allelic series) in assay [10]; 8.93 upbm affinity estimate (log intensity, higher = more binding, comparable within an allelic series) in assay [11]; 8.96 upbm affinity estimate (log intensity, higher = more binding, comparable within an allelic series) in assay [12]. For the same sequence, the binding signal in assay [13] is 8.97 upbm affinity estimate (log intensity, higher = more binding, comparable within an allelic series).

GCCCGGAA: the binding signal was 9.01 upbm affinity estimate (log intensity, higher = more binding, comparable within an allelic series) in assay [1]; 8.91 upbm affinity estimate (log intensity, higher = more binding, comparable within an allelic series) in assay [2]; 8.98 upbm affinity estimate (log intensity, higher = more binding, comparable within an allelic series) in [3]; 8.9 upbm affinity estimate (log intensity, higher = more binding, comparable within an allelic series) in assay [4]; 8.95 upbm affinity estimate (log intensity, higher = more binding, comparable within an allelic series) in assay [5]; 9.01 upbm affinity estimate (log intensity, higher = more binding, comparable within an allelic series) in [6]. Also, the binding signal was 9 upbm affinity estimate (log intensity, higher = more binding, comparable within an allelic series) in [7]; 9.03 upbm affinity estimate (log intensity, higher = more binding, comparable within an allelic series) in assay [8]; 9.07 upbm affinity estimate (log intensity, higher = more binding, comparable within an allelic series) in assay [9]; 8.96 upbm affinity estimate (log intensity, higher = more binding, comparable within an allelic series) in assay [10]; 8.95 upbm affinity estimate (log intensity, higher = more binding, comparable within an allelic series) in [11]; 8.97 upbm affinity estimate (log intensity, higher = more binding, comparable within an allelic series) in [12]. Moreover, in assay [13], the binding signal is 8.98 upbm affinity estimate (log intensity, higher = more binding, comparable within an allelic series).

With GCCAGTCC, the binding signal in assay [1] was 9.04 upbm affinity estimate (log intensity, higher = more binding, comparable within an allelic series); in [2] it was 8.92 upbm affinity estimate (log intensity, higher = more binding, comparable within an allelic series); in [3], 8.9 upbm affinity estimate (log intensity, higher = more binding, comparable within an allelic series); in assay [4] it was 9.04 upbm affinity estimate (log intensity, higher = more binding, comparable within an allelic series); in assay [5] it was 8.92 upbm affinity estimate (log intensity, higher = more binding, comparable within an allelic series); in assay [6] it was 8.89 upbm affinity estimate (log intensity, higher = more binding, comparable within an allelic series). Also, the binding signal in assay [7] is 9.03 upbm affinity estimate (log intensity, higher = more binding, comparable within an allelic series); in [8], 9 upbm affinity estimate (log intensity, higher = more binding, comparable within an allelic series); in [9], 9.12 upbm affinity estimate (log intensity, higher = more binding, comparable within an allelic series); in [10], 8.81 upbm affinity estimate (log intensity, higher = more binding, comparable within an allelic series); in [11], 8.95 upbm affinity estimate (log intensity, higher = more binding, comparable within an allelic series); in [12], 8.9 upbm affinity estimate (log intensity, higher = more binding, comparable within an allelic series). Moreover, the binding signal in assay [13] was 8.85 upbm affinity estimate (log intensity, higher = more binding, comparable within an allelic series).

With GATGATAC, the binding signal was 11.4 upbm affinity estimate (log intensity, higher = more binding, comparable within an allelic series) in [1]; 10.4 upbm affinity estimate (log intensity, higher = more binding, comparable within an allelic series) in assay [2]; 11.3 upbm affinity estimate (log intensity, higher = more binding, comparable within an allelic series) in assay [3]; 9.55 upbm affinity estimate (log intensity, higher = more binding, comparable within an allelic series) in [4]; 10.7 upbm affinity estimate (log intensity, higher = more binding, comparable within an allelic series) in assay [5]; 11.1 upbm affinity estimate (log intensity, higher = more binding, comparable within an allelic series) in assay [6]. Further, the binding signal in assay [7] is 10.5 upbm affinity estimate (log intensity, higher = more binding, comparable within an allelic series); in assay [8] it was 11.4 upbm affinity estimate (log intensity, higher = more binding, comparable within an allelic series); in assay [9], 11.3 upbm affinity estimate (log intensity, higher = more binding, comparable within an allelic series); in [10] it was 11.2 upbm affinity estimate (log intensity, higher = more binding, comparable within an allelic series); in assay [11] it was 11.2 upbm affinity estimate (log intensity, higher = more binding, comparable within an allelic series); in assay [12], 11.1 upbm affinity estimate (log intensity, higher = more binding, comparable within an allelic series). The binding signal in assay [13] is 11.1 upbm affinity estimate (log intensity, higher = more binding, comparable within an allelic series).
